Hit rate of the full screen: of about 8,000 compounds, fewer than 10 were called active. How the calls were made is not given here. Not all results are given here.
Test system: hedgehog, isoform A (Drosophila melanogaster)
Assay: Drosophila hedgehog isoform A inhibitors, primary screen, biochemical, plate reader, single concentration (AID 588832);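 further: 0% = neutral control wells and 100% = positive control wells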
Settings: Biochemical plate reader assay, at 30.3 µM, active compounds read high

| Compound | inhibition |
| --- | --- |
| Nc1nc2n(n1)C(c1cccc(Br)c1)CC(c1ccc(F)cc1)N2 (stereo unspecified) | 23.4% (inactive) |
| O=C(NCc1ccco1)C(=O)NCC1OCCN1S(=O)(=O)c1ccccc1 (stereo unspecified) | 7.69% (inactive) |
| CC1C(=O)Nc2ccc(S(=O)(=O)N3CCN(c4cccc(Cl)c4)CC3)cc2NC1=O (stereo unspecified) | 7.02% (inactive) |
| O=C(C1COc2ccccc2O1)N1CCn2c(nc3ccccc32)C1 (stereo unspecified) | 4.17% (inactive) |
| O=C(CN1CCOc2ccccc21)NC1CCCCCCC1 | 25% (inactive) |
| CC(C)(C)C(=O)NCCc1nc2ccccc2n1CC(=O)c1ccc(Cl)cc1 | 0% (inactive) |
| O=C(Nc1ccccc1)N1CCC(n2c(=O)[nH]c3ccccc32)CC1 | 11.9% (inactive) |
| COc1ccc(-c2cc(=O)oc3cc(OC(C)C(=O)NCc4ccccn4)ccc23)cc1 (stereo unspecified) | 7.02% (inactive) |
| Cc1cccc(NC(=O)CSc2nc3ccccc3nc2N2CC(C)OC(C)C2)c1 (stereo unspecified) | 3.85% (inactive) |
| CCCNC(=O)CS(=O)(=O)Cc1nc(-c2ccccc2C)oc1C | 24.1% (inactive) |
| Cc1noc(C)c1S(=O)(=O)N1CCN(C(c2ccccc2)c2ccc(Cl)cc2)CC1 (stereo unspecified) | 8.33% (inactive) |
| O=c1cc(-c2ccc(O)cc2)oc2c(O)c(O)c(O)c(O)c12 | 89.5% (active) |
| CCOc1ccc(NC(=O)CS(=O)(=O)c2cn(C)c3ccccc23)cc1 | 7.96% (inactive) |
| COc1cc(-c2cc(=O)c3c(O)c(OC)c(OC)c(OC)c3o2)cc(OC)c1OC | 3.45% (inactive) |
| COc1c(O)c(O)c2oc(-c3ccccc3)cc(=O)c2c1OC | 6.79% (inactive) |
| CC1(C2CCC3(C)OC3C2)CO1 (stereo unspecified) | 7.18% (inactive) |
| Cc1cc(C)n2c(SCC(=O)Nc3ccccc3)nnc2n1 | -12.9% (inactive) |
| COc1ccc(CNC(=O)COc2cc3c(c4oc(=O)cc(C)c24)CCC(C)(C)O3)cc1OC | 5.12% (inactive) |
| COc1ccc(S(=O)(=O)Cc2ccc(C(=O)NC3CCCC3)o2)cc1 | 8.33% (inactive) |
| Cc1ccc(Cl)cc1N1CCN(C(=O)C2CCN(c3nnc(-n4cccc4)s3)CC2)CC1 | 15.4% (inactive) |
| NC(=O)c1cccc2c1C(=O)N(C1CCCCC1)C2 | 6.78% (inactive) |

| Compound | inhibition |
| --- | --- |
| COc1ccccc1NS(=O)(=O)c1cc2c(cc1C)NC(=O)CO2 | 9.62% (inactive) |
| CCSc1nnc2c(n1)OC(c1ccc(C(=O)O)cc1)N(C(C)=O)c1ccccc1-2 (stereo unspecified) | 0.848% (inactive) |
| COc1ccccc1C1C(C(N)=O)=C(C)Nc2nc(-c3ccc(Cl)cc3)nn21 (stereo unspecified) | 19.2% (inactive) |
| COc1cc(OC)c(NS(=O)(=O)c2coc(C(N)=O)c2)cc1Cl | 25% (inactive) |
| COc1ccc(Nc2nc(N)nc(CN3CCc4ccccc4C3)n2)cc1 | 5% (inactive) |
| CC1CCN(Cc2ccc(NC(=O)C3CCN(c4nnc(-n5cccc5)s4)CC3)cc2)CC1 | 1.99% (inactive) |
| O=C(NCCN1CCCC1)c1ccc2c(c1)N(Cc1ccc(F)cc1)C(=O)c1ccccc1S2=O (stereo unspecified) | 0.909% (inactive) |
| Cc1cc2cc(CNS(=O)(=O)c3ccccc3)ccc2n1C | 7.14% (inactive) |
| Cc1cccc(N2CCN(C(=O)CCC(=O)N3CC(C)Oc4ccc(C)cc43)CC2C)c1 (stereo unspecified) | 5.06% (inactive) |
| O=C(Nc1ccccc1Cl)c1ccc2c(c1)N(Cc1ccc(F)cc1)C(=O)CS2=O (stereo unspecified) | 15% (inactive) |
| CCOC(=O)C(C)n1cnc2c(nnn2-c2ccc(F)cc2)c1=O (stereo unspecified) | 7.02% (inactive) |
| Cc1ccc(S(=O)(=O)Nc2ccccc2C(=O)Nc2sccc2C(=O)NN(C)C)cc1 | 7.69% (inactive) |
| COc1ccc(CNS(=O)(=O)c2cc3c(cc2Cl)NC(=O)CO3)cc1 | 7.24% (inactive) |
| Cc1ccc(S(=O)(=O)NCc2ccc3c(c2)cc(C)n3C)cc1 | 11.8% (inactive) |
| CCCc1cc(C(=O)NCC(C)C)no1 | 5.23% (inactive) |
| CC(C)COC(=O)C1C2C=CC3(CN(C4CCCC4)C(=O)C13)O2 (stereo unspecified) | 8.33% (inactive) |
| COC(=O)C1(Cc2ccc(O)c(CC3OC3(C)C)c2)OC(=O)C(O)=C1c1ccc(O)cc1 (stereo unspecified) | 6.79% (inactive) |
| O=c1c2nnn(-c3ccccc3)c2ncn1C/C=C/c1ccccc1 | 6.96% (inactive) |
| CCC(NS(=O)(=O)c1ccc(C)cc1)C(=O)N1CCN(c2ccccn2)CC1 (stereo unspecified) | 20.8% (inactive) |
| CC1Cc2ccccc2N1C(=O)c1cnc2sccn2c1=O (stereo unspecified) | -0.943% (inactive) |
| Cc1cc(Nc2ccc(C(C)C)cc2)n2ncnc2n1 | 6.72% (inactive) |

| Compound | inhibition |
| --- | --- |
| Cn1c(C(=O)NCCN2CCc3ccccc3C2)cc2c(=O)n(C)c3ccccc3c21 | 20.8% (inactive) |
| COc1ccc(NC(=O)c2cc(CC(C)C)on2)cc1OC | 8.45% (inactive) |
| CCc1nn(CC(=O)N2CCN(C)CC2)c(=O)c2cccn12 | 5.06% (inactive) |
| COCCNC(=O)CS(=O)Cc1nc(-c2ccc(Cl)cc2)oc1C (stereo unspecified) | -2.73% (inactive) |
| Cn1cccc1Cc1nnc(SCC(=O)Nc2ccc(F)cc2)n1CCc1ccccc1 | 17.4% (inactive) |
| COc1ccc(N(C(=O)c2ccncc2)S(=O)(=O)c2ccc(OC)c(OC)c2)cc1 | 11.1% (inactive) |
| O=C(Cn1cnc2c(nnn2Cc2ccccc2)c1=O)NCc1ccco1 | 2.73% (inactive) |
| COc1cc2cccc(OC)c(=O)c2c(OC)c1OC | -1.79% (inactive) |
| Cc1cc(C)cc(N2CC(c3nc4ccccc4n3C)CC2=O)c1 (stereo unspecified) | 5.06% (inactive) |
| Cc1ccc(-c2nc(CS(=O)CC(=O)NCCCN3CC(C)CC(C)C3)c(C)o2)cc1 (stereo unspecified) | 3.85% (inactive) |
| Cc1ccc(C)c(NC(=O)CSc2nc3ccccc3nc2N2CCOCC2)c1 | 9.55% (inactive) |
| COc1ccc(-c2cn3c(C)c(C(=O)Nc4ccncc4)sc3n2)cc1 | 9.74% (inactive) |
| CC(=O)Oc1cc2cccc(OC(C)=O)c(=O)c2c(OC(C)=O)c1OC(C)=O | 57.6% (active) |
| CC(=O)Oc1cc(O)c2c(=O)c(OC(C)=O)c(-c3ccc(OC(C)=O)c(OC(C)=O)c3)oc2c1 | 19.3% (inactive) |
| COc1ccccc1NC(=O)NCCCN1CCN(c2cccc(Cl)c2)CC1 | -5.49% (inactive) |
| Cc1ccc(-c2nc3cccnc3s2)cc1NS(=O)(=O)c1ccc2c(c1)CCCC2 | 6.78% (inactive) |
| Cc1cccc(C(=O)N2CCN(Cc3ccc4c(c3)OCO4)CC2)c1 | 5.77% (inactive) |
| CCCNC(=O)C1=C(C)C(=O)OC12CCC(C)CC2 (stereo unspecified) | 9.55% (inactive) |
| C[C@H](NC(=O)[C@H]1N2C(=O)c3ccccc3C2SC1(C)C)C(=O)N1CCC[C@H]1CO (stereo partly specified) | 1.72% (inactive) |

Source: PubChem BioAssay AID588832 (Broad Institute, 2011)
